Assay outcomes (PubChem BioAssay)
Wnt act: Wnt/beta-catenin pathway activation | Wnt/beta-catenin reporter cell assay, activator, plate reader | activation, % at 9.35 µM | 300,000 tested, 1.2% active | AID 743398; in the data active means activation above about 30%, passing the limit was not always enough; inconclusive means no clear call, values can overlap the other calls
HSF1 inh: HSF1 inhibition | activity change, negative = inhibition, % at 7.5 µM (by protocol) | AID 2098 | 300,000 tested, 0.77% active | NIH3T3-HGL HSE-luciferase, MG132-induced, luminescence 8 h; stronger effect = lower value;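 active means more than half of replicate wells show activity change below -50%, luminescence cut by over half; inconclusive means some wells, but at most half, below -50%; inactive means no replicate well below -50%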;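 further: luciferase reports HSF-1 transcriptional activity via heat shock element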
HSF1 activator: increases HSF-1 driven luciferase reporter signal; NIH3T3-HGL HSF-1 luciferase reporter, MG132, 8 h; 100% = twice DMSO control signal; activation, % at 9 µM; 300,000 tested, 1.7% active;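 active means mean replicate activation of at least 50% with a set share of replicates each reaching 50%; inconclusive means only one of those two conditions met; inactive means mean below 50% and too few replicates reaching it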
esBAF inh: blocks esBAF chromatin remodeling in mouse ES cells; Bmi1-luciferase knock-in reporter, 24 h; 100% = twice the neutral-well signal; reporter increase, % at 12.5 µM; 350,000 tested, 2% active; in the data active means activation above about 40%; inconclusive means no clear call, values can overlap the other calls;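 further: a rise in the Bmi1 reporter signal indicates esBAF inhibition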
MITF TRPM1 HTS: MITF TRPM1 promoter activation in melanoma cells. SK-MEL-5 TRPM1-promoter luciferase, 24 h; % of positive control, neutral wells = 0. activation, % at 12.5 µM. 300,000 tested, 0.75% active;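 active means mean activation of at least 80% with every replicate also reaching 80%; inconclusive means mean reaches 80% but some replicate falls short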
A number is an active result; – = inactive; ? = inconclusive; · = not tested or not shown. This is a sample that favours compounds with a hit; in the whole collection about 3.8% have one here.

SMILES	Wnt act	HSF1 inh	HSF1 activator	esBAF inh	MITF TRPM1 HTS
CCOCCCNC(=O)c1cccc(OC2CCN(S(C)(=O)=O)CC2)c1	–	–	–	67	·
CC1CCCCN1C(=O)c1ccccc1OC1CCN(S(C)(=O)=O)CC1 (configuration not stated)	–	–	–	·	–
C[C@H]1CN([C@@H](C)CO)S(=O)(=O)c2ccc(-c3cccc(C#N)c3)cc2O[C@@H]1CN(C)C(=O)C1CC1	·	·	·	–	·
CCCNC(=O)N1C[C@H]2[C@@H](c3ccccc31)[C@@H](CO)N2Cc1cc(F)ccc1F	·	·	·	–	·
Cc1cc(OCc2ccc(C(=O)n3cccn3)o2)ccc1Cl	47	–	–	·	–
Cc1ccc(-n2ncc3ccccc3c2=O)cc1Cl	–	–	88	·	–
C[C@@H]1CN([C@@H](C)CO)C(=O)c2cc(C#CC3CCCC3)cnc2O[C@@H]1CN(C)S(=O)(=O)c1cccc(F)c1	·	·	·	–	·
CC(C)n1c(/C=C/c2ccccc2)nc2ccccc21	–	–	107	51	–
CC(=O)N1CCN(c2ccc(NC(=O)c3ccc([N+](=O)[O-])o3)cc2Cl)CC1	–	-88	–	–	·
CCOC(=O)/C(=N\Nc1ncnc2ccccc12)c1ccc(C)cc1	–	–	–	–	–
CNc1ncc(C(=O)c2ccc(-c3ccccc3)cc2)s1	41.4	–	–	·	–
CNC[C@@H]1OCCCC[C@@H](C)Oc2ccc(NS(C)(=O)=O)cc2C(=O)N([C@@H](C)CO)C[C@H]1C	·	·	·	–	·
COc1ccc(OC)c(N=C2SCCCN2C(=O)c2ccc(N3C(=O)CCC3=O)cc2)c1	–	-68.4	–	·	·
COc1cc(C(=O)NCc2nnc(SCC(=O)Nc3cc(C)cc(C)c3)o2)cc(OC)c1OC	–	-56	–	–	–
COc1cccc(/C=N/Nc2nc(C)cc(=O)[nH]2)c1OC	–	–	–	–	–
CC(=O)Nc1ccc(OC/C=C(\C)Cl)cc1	·	–	–	55	–
COCCn1c(SCc2nc3ccccc3s2)nc2ccccc21	?	–	77	104	–
COc1ccc2oc(C(=O)Nc3nnc(C)s3)c(C)c2c1	34	·	·	–	–
O=C(c1cccs1)n1nc(-c2ccco2)nc1SCc1ccccc1	·	-53.6	–	·	·
Cc1cccnc1NC(=O)Nc1ccccc1	–	–	–	–	?
Cc1noc(C)c1NC(=O)N(C)C[C@@H]1OCCCC[C@@H](C)Oc2ccc(NS(=O)(=O)c3ccc(Cl)cc3)cc2C(=O)N([C@@H](C)CO)C[C@H]1C	·	·	·	–	·
Cc1ccc(S(=O)(=O)Nc2ccc3c(c2)CC(=O)N([C@@H](C)CO)C[C@@H](C)[C@H](CN(C)S(=O)(=O)c2cccs2)O3)cc1	·	·	·	–	·
COc1ccc(S(=O)(=O)N(C)C[C@@H]2Oc3c(NS(=O)(=O)c4ccc(F)cc4)cccc3C(=O)N([C@H](C)CO)C[C@H]2C)cc1	·	·	·	–	·
CSc1ccccc1OCc1cc(C(=O)N(C)Cc2ccc(C)o2)no1	–	–	57	75	99
O=[N+]([O-])c1c(Nc2ccccn2)cc(Cl)c2nonc12	–	–	163	·	·
SMILES	Wnt act	HSF1 inh	HSF1 activator	esBAF inh	MITF TRPM1 HTS
O=C(NC1CCCCC1)c1ccc(-c2cccc([N+](=O)[O-])c2)o1	32	–	–	·	116
O=C(C[C@H]1C[C@H]2c3cc(NC(=O)Nc4ccccc4)ccc3O[C@H]2[C@@H](CO)O1)NCCN1CCCCC1	·	·	·	–	·
O=C(N[C@@H]1CC[C@H](CCn2cc(Cc3ccccc3)nn2)O[C@@H]1CO)c1cnccn1	·	·	·	–	·
CC(=O)N1N=C(c2ccc(C)cc2)CC1c1ccco1 (configuration not stated)	–	–	–	–	–
C[C@H](CO)N1C[C@H](C)[C@@H](CN(C)Cc2cccnc2)Oc2ncc(C3=CCCC3)cc2C1=O	·	·	·	–	·
Cc1cc(O)c(N=Nc2ccc(C(=O)O)cc2)cc1C	–	·	·	67	–
O=C(OCCOc1ccccc1)c1n[nH]c2ccccc12	38	–	67	?	106
CCCCNC(=O)C1CCN(Cc2ccc(OCc3ccccc3)cc2)CC1	·	–	–	51	–
CN(Cc1ccccc1)C(=O)c1cc(-c2ccc(Br)cc2)on1	–	–	62	–	–
C[C@@H]1CN([C@H](C)CO)C(=O)c2cc(/C=C/c3ccccc3)cnc2O[C@H]1CN(C)C(=O)Nc1ccc(C(F)(F)F)cc1	·	·	·	–	·
COc1ccc(N=Nc2c(N)nn(C)c2N)cc1	–	·	·	44	–
CCOc1ccc(-c2cn3ccccc3n2)cc1[N+](=O)[O-]	–	–	55	·	–
C[C@@H]1CN([C@H](C)CO)C(=O)c2cc(NC(=O)Cc3cn(C)c4ccccc34)ccc2O[C@@H]1CN(C)Cc1ccc(C(=O)O)cc1	·	·	·	–	·
Cc1sc2ncnc(SCC(=O)NC(C)(C)C)c2c1C	–	–	–	–	–
N#C/C(=C\c1cn(Cc2ccc(F)cc2)c2ccccc12)C(=O)NCc1ccco1	·	–	–	·	–
O=C(Nc1ccccc1)c1ccc(NC(=O)C2CC2)cc1	–	–	54	–	–
CC(C)NC(=O)N(C)C[C@H]1Oc2cc(C#C[C@@H](C)O)ccc2S(=O)(=O)N([C@H](C)CO)C[C@@H]1C	·	·	·	–	·
CCCC(=O)Nc1ccc2c(c1)OC[C@H](C)N(C(=O)c1ccncc1)C[C@@H](C)[C@H](OC)CN(C)C2=O	·	·	·	–	·
Cc1ccc(CN2C(=O)C(Cc3ccccc3)Nc3ncnc(N4CCN(c5ccccc5)CC4)c32)cc1 (configuration not stated)	–	–	–	–	–
O=C(Nc1ccc2c(c1)CCC2)Nc1ccc(F)cc1F	41	–	–	71	–
COc1ccccc1NC(=O)c1ccc2nsnc2c1	–	–	–	–	90.7
COc1ccc(NC(=O)C(OC)c2ccccc2)cc1Cl (configuration not stated)	–	–	–	–	–
NS(=O)(=O)c1ccc(N/N=C/c2ccc3c(c2)OCO3)c([N+](=O)[O-])c1	–	–	–	·	–
C[C@@H]1CN([C@@H](C)CO)C(=O)Cc2cc(NS(=O)(=O)c3ccc(F)cc3)ccc2O[C@H]1CN(C)S(=O)(=O)c1ccc(F)cc1	·	·	·	–	·
Cc1cc(C(=O)OCC(=O)Nc2c(F)cccc2F)c(C)n1-c1ccccc1	–	–	–	48	–
SMILES	Wnt act	HSF1 inh	HSF1 activator	esBAF inh	MITF TRPM1 HTS
COc1ccc(-c2csc(NC(C)=O)n2)cc1OC	–	–	–	–	·
CNC[C@H]1OCCCC[C@@H](C)Oc2ccc(NC(=O)Nc3cccc4ccccc34)cc2C(=O)N([C@H](C)CO)C[C@@H]1C	·	·	·	–	·
O=[N+]([O-])c1cc(Cl)ccc1NCCNS(=O)(=O)c1ccccc1	·	–	55	·	–
CCN(CC)S(=O)(=O)c1ccc(NC(=O)c2ccccn2)cc1	–	–	–	48	–
C[C@H]1CN([C@@H](C)CO)C(=O)c2cccc(NC(=O)Nc3ccccc3)c2O[C@H]1CN(C)C(=O)Nc1ccc2c(c1)OCO2	·	·	·	–	·
Cc1cccc(NC(=O)/C(C#N)=C/c2ccc[nH]2)c1C	–	–	–	49	–
O=C(Oc1cccc(Nc2ncnc3ccccc23)c1)c1ccccc1Cl	–	–	–	·	–
COc1ccc(NC(=O)c2ccc3c(c2)N(C)CCS3)cc1	53	–	–	85	·
Cc1ccc(-n2ncc3c(SCC(N)=O)ncnc32)cc1C	–	–	67.4	–	·
C/C=C/c1ccc2c(c1)O[C@@H](CN(C)Cc1cccnc1)[C@@H](C)CN([C@@H](C)CO)S2(=O)=O	·	·	·	–	·
